From PMC4336329 (PLoS ONE, 2015) come the findings set out here.

In all, about 310,000 compounds went through this assay and about 14,000 (4.5%) showed an effect of 50% or more. Effects have a minus sign here. The list comes from a sample in which strong results are over-represented; it also holds similar structures and randomly drawn compounds.
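Further: peak tail current of the secondary pulse compared with the same well before compound.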

The experiment deals with human ether-à-go-go-related gene (hERG) potassium channel (human, UniProt Q12809). The experiment in a line: primary screen, population patch clamp on CHO cells stably expressing hERG; higher = less effect of the substance.
Sequence of human ether-à-go-go-related gene (hERG) potassium channel (Q12809 whole entry, looked up): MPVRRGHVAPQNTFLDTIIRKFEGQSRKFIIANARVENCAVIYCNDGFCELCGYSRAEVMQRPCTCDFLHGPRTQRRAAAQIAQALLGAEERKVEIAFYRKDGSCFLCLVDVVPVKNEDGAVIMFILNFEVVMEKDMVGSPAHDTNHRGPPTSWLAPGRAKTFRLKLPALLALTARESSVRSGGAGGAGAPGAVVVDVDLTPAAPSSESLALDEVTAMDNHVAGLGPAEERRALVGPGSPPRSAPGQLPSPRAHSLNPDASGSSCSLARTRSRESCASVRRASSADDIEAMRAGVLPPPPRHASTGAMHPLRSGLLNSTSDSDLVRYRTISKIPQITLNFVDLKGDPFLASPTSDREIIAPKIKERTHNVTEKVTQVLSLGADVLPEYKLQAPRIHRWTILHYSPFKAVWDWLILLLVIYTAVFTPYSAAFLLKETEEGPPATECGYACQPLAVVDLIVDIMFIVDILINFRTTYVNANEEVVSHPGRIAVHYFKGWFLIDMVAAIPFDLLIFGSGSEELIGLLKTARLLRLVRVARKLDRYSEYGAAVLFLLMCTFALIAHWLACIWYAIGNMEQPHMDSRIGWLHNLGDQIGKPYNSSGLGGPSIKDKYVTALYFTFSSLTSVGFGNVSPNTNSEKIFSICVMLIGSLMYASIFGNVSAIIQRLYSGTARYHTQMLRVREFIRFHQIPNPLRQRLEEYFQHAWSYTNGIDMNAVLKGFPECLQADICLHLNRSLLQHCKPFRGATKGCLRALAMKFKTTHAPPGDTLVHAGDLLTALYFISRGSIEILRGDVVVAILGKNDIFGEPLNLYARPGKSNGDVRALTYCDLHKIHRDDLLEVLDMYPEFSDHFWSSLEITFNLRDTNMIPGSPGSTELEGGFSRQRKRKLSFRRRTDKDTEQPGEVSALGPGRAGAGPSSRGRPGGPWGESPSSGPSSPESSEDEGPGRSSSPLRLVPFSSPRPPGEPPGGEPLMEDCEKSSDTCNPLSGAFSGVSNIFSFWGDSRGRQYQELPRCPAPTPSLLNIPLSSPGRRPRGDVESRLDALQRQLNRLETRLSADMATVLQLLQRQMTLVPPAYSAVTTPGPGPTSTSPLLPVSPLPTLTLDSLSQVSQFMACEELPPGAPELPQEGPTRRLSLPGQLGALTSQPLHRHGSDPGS
On to `COCCn1c(=S)[nH]c2cc(C(=O)NCCCN3CCOCC3)ccc2c1=O`, for which the “hERG current change (%, negative = inhibition) at 10uM” value is 8.93%.

For the compound `Cc1ccc(CCNC(=O)CN2CCN(Cc3ccccc3F)C2=O)cc1`, the “hERG current change (%, negative = inhibition) at 10uM” value is -8.3%. In the case of `O=C(c1cc(Cl)ccc1Cl)N1CCOCC1` it was 8%; in that of `CCCN1CCC(NC(=S)Nc2ccc(S(N)(=O)=O)cc2)CC1`, 10.7%.

In the case of `CC(=O)c1ccc(NC(=O)CSc2nnc(-c3ccncc3)n2C2CC2)cc1`, the “hERG current change (%, negative = inhibition) at 10uM” value is -5.46%. On to `Cc1cccc(C2N(c3ccc(F)cc3)C(=O)C3CCCN32)c1` (stereo not drawn), for which the “hERG current change (%, negative = inhibition) at 10uM” value is listed as -12.3%. Take `CCOC(=O)c1c(CSc2ccc(C)cc2)n(C)c2cc(Br)c(O)c(CN(C)C)c12.Cl.O`: the “hERG current change (%, negative = inhibition) at 10uM” value is given as -54.9%.

On to `CCC(C)n1c(=N)c(C#N)cc2c(=O)n3ccccc3nc21` (stereo not drawn), for which the “hERG current change (%, negative = inhibition) at 10uM” value was -40.9%. Regarding `Cc1ccc2[nH]c3c(=O)n(CC(=O)NCCCN4CCN(c5ccc(F)cc5)CC4)ncc3c2c1`, the “hERG current change (%, negative = inhibition) at 10uM” value is listed as 14.8%. For `CCOC(=O)c1ccccc1NC(=O)COc1cc(=O)n(CC)c2ccccc12`, the “hERG current change (%, negative = inhibition) at 10uM” value was 5.47%. As for `Cn1c(=O)oc2cc(S(=O)(=O)NCCC(=O)NCCc3ccccc3)ccc21`, the “hERG current change (%, negative = inhibition) at 10uM” value is given as 1.29%. For the compound `COC(=O)c1ccccc1S(=O)(=O)N1CCC(C(=O)OCc2cccc(OC)c2OC)CC1`, the “hERG current change (%, negative = inhibition) at 10uM” value was -13.5%. In the case of `Cn1c(=O)c2c(nc(SCC(=O)NCC3CCCO3)n2Cc2ccc(F)cc2)n(C)c1=O` (stereo not drawn) it was -41.6%.

Regarding `Cc1nc2ccccc2n1/N=C/c1ccc([N+](=O)[O-])o1`, the “hERG current change (%, negative = inhibition) at 10uM” value was -58.9%. As for `Cc1ccc(C)c(/C=C/C(=O)c2ccccc(=O)c2O)c1`, the “hERG current change (%, negative = inhibition) at 10uM” value was -50.7%. Then `COc1cccc(OC)c1C(=O)Nc1c(C(=O)N2CCN(C)CC2)oc2ccccc12`, with -29.1%; and `CC(C)(C)NCC(O)COc1c(F)cc(Br)cc1F.Cl` (stereo not drawn), with -7.38%; and `CCOc1ccc(NC(=O)CN2CC(c3ccccc3)CC2=O)cc1` (stereo not drawn), with -19.9%. As for `CC1Cc2ccccc2N1C(=O)CSc1nnc(N)s1` (stereo not drawn), the “hERG current change (%, negative = inhibition) at 10uM” value is 13%. Regarding `Cc1cccc(N/C=C/C(=C(C#N)C#N)N(C)C)c1`, the “hERG current change (%, negative = inhibition) at 10uM” value is listed as -24.5%. Turning to `O=C(c1cccc(Br)c1)N1CCN(C(=O)c2cccc(Br)c2)CC1`, the “hERG current change (%, negative = inhibition) at 10uM” value amounted to -28.5%. Then `Cc1cc(C(=O)N(C)C2CCCCC2)no1`, with 11.7%; and `COCCNc1c2c(nc3c(-c4ccccc4)c(C)nn13)CCCC2`, with -1.34%; and `COc1ccc(/C=C/C(=O)NCCCN2CCOCC2)cc1`, with -29.4%. Take `COc1cc2c(cc1OC)CN(CCOc1ccc(Br)cc1)CC2`: the “hERG current change (%, negative = inhibition) at 10uM” value was -68.8%. Turning to `CCc1ccc(C(=O)N2CCN(c3ccc(NC(=O)c4cccnc4)cc3)CC2)cc1`, the “hERG current change (%, negative = inhibition) at 10uM” value was -71.3%.

As for `CCCCCc1c(O)nc(SCCN(CC)CC)[nH]c1=O.Cl`, the “hERG current change (%, negative = inhibition) at 10uM” value is recorded as 9.87%. For the compound `CCn1c2ccc(C)cc2c2nnc(SCCN3CCOCC3)nc21`, the “hERG current change (%, negative = inhibition) at 10uM” value came to -13.8%. Consider `O=C(NCCN1CCOCC1)c1cc(-c2ccc(Cl)s2)nc2ccccc12`, for which the “hERG current change (%, negative = inhibition) at 10uM” value was determined as -5.22%. Consider `CN1C(=O)/C(=C2\SC(=S)N(C(CCC(=O)O)C(=O)O)C2=O)c2ccccc21` (stereo not drawn), for which the “hERG current change (%, negative = inhibition) at 10uM” value amounted to 13%.

As for `COc1ccccc1NC(=O)CN1CCN(CC(=O)Nc2ccc(OCc3ccccc3)cc2)CC1`, the “hERG current change (%, negative = inhibition) at 10uM” value is given as -25.1%. Take `CCCc1nc(-c2ccc(-c3ccc(F)cc3)cc2)no1`: the “hERG current change (%, negative = inhibition) at 10uM” value is recorded as 7.85%. In the case of `CCc1sc2nc(SCC(=O)Nc3cc(C)on3)n(-c3cccc(OC)c3)c(=O)c2c1C` it was 10.2%; in that of `C=CCn1c(C)cc(C(=O)COC(=O)c2cncc(Br)c2)c1C`, -55.9%; in that of `COc1ccc(-c2[nH]ncc2CNC(C)Cc2ccsc2)c(F)c1` (stereo not drawn), -36.1%. As for `C=CCOC(=O)C1=C(C)NC(SCC(=O)Nc2ccccc2)=C(C#N)C1c1ccco1` (stereo not drawn), the “hERG current change (%, negative = inhibition) at 10uM” value is given as -15.1%. For the compound `O=c1oc2ccccc2c(N2CCCCC2)c1CN1CCCC1`, the “hERG current change (%, negative = inhibition) at 10uM” value is on record as -54.4%. Regarding `Cc1cc(Oc2ccc(C#N)cc2)nc(NCc2ccccc2)n1`, the “hERG current change (%, negative = inhibition) at 10uM” value worked out at 2.36%.

As for `CCCCn1c(C)c(C(=O)OCC)c2c(CN3CCOCC3)c(O)ccc21`, the “hERG current change (%, negative = inhibition) at 10uM” value was -55.9%. For the compound `CC(=O)Nc1ccc(NC(=O)CSc2nnc3ccc(-c4ccc(F)cc4)nn23)cc1`, the “hERG current change (%, negative = inhibition) at 10uM” value came to 16.8%. For `CC(=O)Nc1ccccc1NC(=O)C/C(C)=N/NC(=O)c1ccccn1`, the “hERG current change (%, negative = inhibition) at 10uM” value is given as 16.1%. As to `Cc1cc(=O)oc2cc(OCC(=O)N3CCN(C(=O)c4ccco4)CC3)ccc12.Cl`, the “hERG current change (%, negative = inhibition) at 10uM” value was -32.6%. On to `COc1ccc(Cl)c(N2CCN(CCCNC(=O)Nc3ccc(C)cc3)CC2)c1`, for which the “hERG current change (%, negative = inhibition) at 10uM” value was -72.4%.

In the case of `Cc1cccc(CN2CCN(Cc3nc4c(s3)CCCC4)CC2CCO)n1` (stereo not drawn), the “hERG current change (%, negative = inhibition) at 10uM” value is on record as -28.6%. In the case of `O=C(NCCc1ccc(C(F)(F)F)cc1)C1CCC(=O)N(CCCN2CCCC2=O)C1` (stereo not drawn), the “hERG current change (%, negative = inhibition) at 10uM” value came to 13.1%.
